Results filed as inconclusive are left out. Where a call stands in place of a potency, no number is given. Unmarked numbers belong to inactive results. Calls of active or inactive are those of the source. Calls follow the shape of the dose curve; as a rule, active = well fitted cell-killing curve with a large enough effect in the repeat runs; inconclusive = weak or mixed curves, or effect the other way; inactive = flat fitted curve, though single readings scatter.

A short description of this test: qHTS assay to identify small molecule agonists of the TGF-beta/Smad signaling pathway - cell viability counter screen (AID 1346829). Also: top concentration of the series differs between compounds; nearly all actives have a fitted effect of over 45% in size. The following applies: SBE-bla HEK293T viability, CellTiter-Glo luminescence, 5 h; series mostly up to 76.8 µM. An excerpt:
National Center for Advancing Translational Sciences [NCATS]
NIH Chemical Genomics Center [NCGC]
U.S. Environmental Protection Agency [EPA]
National Institutes of Environmental Health Sciences [NIEHS]
National Toxicology Program [NTP]
U.S. Food and Drug Administration [FDA]
Transforming growth factor beta (TGF-beta) superfamily consists of a large number of structurally related dimeric proteins that act as hormones or local mediators in regulating a wide range of biological functions. This superfamily includes TGF-betas themselves, the bone morphogenetic proteins (BMPs) and the activins. These ligands induce oligomerization of serine/threonine receptor kinases and phosphorylate the cytoplasmic signaling molecules of Smad protein family. CellSensor SBE-bla HEK 293T cell line (Life Technologies, Carlsbad, CA), responsive to TGF-beta was used to screen Tox21 10K compound library for identification of agonists/antagonists of the Smad signaling pathway. This cell line contains a beta-lactamase reporter gene under control of the Smad binding element (SBE) stably integrated into HEK 293T cells. Also cytotoxicity of the compounds was tested in parallel by measuring the cell viability using CellTiter-Glo assay system in the same wells.
Tox21 Assay Protocol Summary:
SBE-bla HEK 293T cells were dispensed at 4,000/well in 6 uL of assay medium into black wall/clear-bottom 1536-well plates using a Multidrop Combi (ThermoFisher Scientific, Waltham, MA) dispenser. After the assay plates were incubated at 37 C and 5% CO2 for an overnight, 23 nL of compounds dissolved in DMSO, positive controls or DMSO only was transferred to the assay plate by a Pintool station (Kalypsys, San Diego, CA). The assay plates were incubated at 37 C and 5% CO2 for 5 hr. One uL of LiveBLAzer B/G FRET substrate (Life Technologies) was added using a Flying Reagent Dispenser (FRD, Aurora Discovery, San Diego, CA) and the plates were incubated at room temperature for 2 hr. Fluorescence intensity (405 nm excitation, 460 nm and 530 nm emissions) was measured using an Envision plate reader (PerkinElmer, Shelton, CT). For cytotoxicity read, 4 uL of CellTiter-Glo reagent (Promega Corporation, Madison, WI) was added to each well of the assay plates using FRD. After 30min incubation at room temperature, the luminescence intensity was measured using ViewLux plate reader (PerkinElmer).
For `Cc1ccc(S(=O)(=O)N[C@@H](CCCCN)C(=O)CCl)cc1`, the Potency entry is “inactive”.
In the case of `CCN[C@H](C)Cc1cccc(C(F)(F)F)c1`, the Potency entry was “inactive”.
On to `O=C(Cl)CCl`, for which the Potency entry is “inactive”.
Regarding `Clc1cc2c(cc1Cl)Oc1cc(Cl)c(Cl)cc1O2`, the activity change, negative = cytotoxicity was 9.06% [at 0.29 µM].
As to `Nc1c(Cl)c(F)nc(OCC(=O)O)c1Cl`, the Potency entry was “inactive”.
Turning to `O=C(O)C(Br)(Br)Br`, the Potency result is “inactive”.
Turning to `CCOC(=O)c1ncn2c1CN(C)C(=O)c1c(I)cccc1-2`, the Potency result was “inactive”.
Still for that read-out and setting: in the case of `O=C(Cl)C(Cl)Cl` it was “inactive”; in that of `NCCOS(=O)(=O)O`, “inactive”; in that of `CC[C@@H](CO)NC(=O)[C@@H]1C=C2c3cccc4c3c(cn4C)C[C@H]2N(C)C1`, “inactive”.
As to `CCC(C(N)=O)N1CCCC1=O` (stereo not given), the Potency entry is “inactive”.
Consider `CN(C)CCc1c[nH]c2cccc(OP(=O)(O)O)c12`, for which the Potency entry is “inactive”.
Turning to `O=P(O)(O)c1ccccc1`, the Potency result is “inactive”.
Take `CCC1(CC)C(=O)C=CNC1=O`: the Potency result was “inactive”.
As for `CCOC(=O)C(SP(=S)(OC)OC)c1ccccc1` (stereo not given), the Potency result is “inactive”.
The same measure, in the same setting: in the case of `CCCN1CCC[C@@H]2Cc3[nH]ncc3C[C@H]21` it was “inactive”.
Still for that read-out and setting: in the case of `CC(C)(C)NC[C@H](O)c1ccc(O)cc1Cl` it was “inactive”.
On to `CCN(CCO)CCO`, for which the Potency result was “inactive”.
For `CC(C)(O)C(Cl)(Cl)Cl`, the Potency result is “inactive”.
Turning to `N#CN`, the Potency entry was “inactive”.
Take `Brc1c(Br)c(Br)c(Br)c(Br)c1Br`: the activity change, negative = cytotoxicity was -6.42% [at 6.97 µM].
In the case of `CCN1CCCC1CNC(=O)C(O)(c1ccccc1)c1ccccc1` (stereo not given), the Potency result is “inactive”.
With `CC(Cl)(Cl)Cl`, the Potency entry is “inactive”.
As to `CON(C)C(=O)Nc1ccc(Br)c(Cl)c1`, the Potency entry was “inactive”.
With `Clc1ccc(C(Cl)(Cl)Cl)cn1`, the Potency result was “inactive”.
On the same count and under the same terms, for `O=c1[nH]c2ccccc2n1C1CCNCC1` the value was “inactive”; for `C[C@H](CN1CCOCC1)C(C(=O)N1CCCC1)(c1ccccc1)c1ccccc1`, “inactive”; for `C=CCc1cc(OC)c2c(c1)OCO2`, “inactive”.
In the case of `[P]#[In]`, the Potency entry was “inactive”.
Still for that read-out and setting: for `CC(Cc1ccccc1)NCCCCl` (stereo not given) the value was “inactive”.
For the compound `CCCC(C)(COC(N)=O)COC(N)=O`, the Potency entry was “inactive”.
For the compound `CC(C)(N)Cc1ccccc1Cl`, the Potency entry is “inactive”.
Turning to `C[C@H](N)C(=O)c1ccccc1`, the Potency result is “inactive”.
The same measure, in the same setting: in the case of `Cl/C=C/CCl` it was “inactive”; in that of `CCC1(c2ccccc2)CCC(=O)NC1=O` (stereo not given), “inactive”; in that of `CC(C)(N)Cc1ccc(Cl)cc1`, “inactive”.
Still for that read-out and setting: for `O=C(O)C(Cl)Br` (stereo not given) the value was “inactive”.
Turning to `CS(=O)(=O)c1ccc(C(=O)C2C(=O)CCCC2=O)c(Cl)c1COCC(F)(F)F`, the Potency entry was “inactive”.
Turning to `NC(=O)CS(=O)C(c1ccccc1)c1ccccc1` (stereo not given), the Potency entry was “inactive”.
For `CN1COCN(Cc2cnc(Cl)s2)/C1=N\[N+](=O)[O-]`, the Potency entry was “inactive”.

(Values after PubChem BioAssay (Tox21).)
